Bioassay records as filed in PubChem.
The list is a sample of the results.
aSyn UTR act: Activators via SNCA 5'UTR binding, MLPCN; alpha-synuclein 5'UTR reporter, activators screen; activity score, % (tested at 7.5 µM), hits read low; 7.1% of 300,000 active; in the data active means activity score below about -60%
* = called active by the depositor.

How did COC(=O)c1ccc(CN2C(=O)NC(Cc3c[nH]c4ccccc34)C2=O)cc1 (stereo not drawn) do in these assays?
aSyn UTR act: -95.5*

How did O=C(NCC1CCCO1)c1sc2ccccc2c1Cl (stereo not drawn) do in these assays?
aSyn UTR act: -105.6*

How did C(=N\Nc1nc(-c2ccccc2)cs1)/c1ccncc1 do in these assays?
aSyn UTR act: -229.6*

How did O=C(Nc1ccc([N+](=O)[O-])cn1)c1ccc2c(c1)OCO2 do in these assays?
aSyn UTR act: -91.0*

What do the screens show for `Cc1cc(C)cc(NC(=O)Nc2ccc(-n3ccc(C(F)(F)F)n3)cc2)c1`?
aSyn UTR act: -77.0*

What do the screens show for `COc1ccc(N=Nc2ccc(N)nc2N)cc1`?
aSyn UTR act: -68.2*

How did CN(C)/C=N/C(=S)Nc1ccc(Br)cc1F do in these assays?
aSyn UTR act: -108.4*

How did CCOC(=O)c1sc(NC(=O)c2ccc(C)s2)cc1C do in these assays?
aSyn UTR act: -170.4*

What do the screens show for `CN(C)/C=C/C(=O)c1cnc(-c2ccccc2)s1`?
aSyn UTR act: -116.1*

Results for Cc1ccc(C(=O)N/C(=C\c2ccc(-c3ccc(Cl)cc3)o2)C(=O)NCCCN(C)C)cc1 ?
aSyn UTR act: 56.8

Results for CC1CCC/C=C/C(=O)c2c(O)cc(O)cc2CC(=O)O1 (stereo not drawn) ?
aSyn UTR act: -153.2*

What do the screens show for `Cc1cc(-c2ccccc2)nc(N/N=C/c2ccccc2)n1`?
aSyn UTR act: -110.2*

What do the screens show for `CN(CCc1ccccc1)C(=O)c1cc(COc2ccc(F)cc2Cl)on1`?
aSyn UTR act: -82.2*

How did Clc1ccc(/C=N/Nc2nc(Cl)nc3ccccc23)cc1 do in these assays?
aSyn UTR act: -172.2*

Results for N#Cc1c(NC(=O)c2ccco2)sc2c1CCC2 ?
aSyn UTR act: -132.8*

What do the screens show for `O=C(/C=C/c1ccccc1)Nc1ccc(Br)cn1`?
aSyn UTR act: -124.6*

How did CCCOc1ccc(-c2c(=O)n(O)c3ccccc3[n+]2[O-])cc1 do in these assays?
aSyn UTR act: -176.4*

Results for CC(C)N=C1NN=C(c2cccs2)CS1 ?
aSyn UTR act: -99.9*

Results for Cc1cc(C(=O)CN2CCC(C)CC2)c(C)n1-c1ccc(F)cc1 ?
aSyn UTR act: -97.3*

Results for CCc1ccc(/C=C2/C(=O)N(C)C(=S)N2CC(=O)OC)s1 ?
aSyn UTR act: -81.2*

Results for O=C(CSc1nccn1-c1ccccc1)c1ccc(Cl)cc1 ?
aSyn UTR act: -111.4*

How did NC(=S)NC(=O)/C=C/c1ccccc1 do in these assays?
aSyn UTR act: -111.0*

How did Nc1cc(Cl)ccc1C(=O)OCC(=O)N1CCCC1 do in these assays?
aSyn UTR act: -69.5*

What do the screens show for `COC(=O)c1ccccc1NC(=O)c1ccc(-c2ccccc2F)o1`?
aSyn UTR act: -129.5*

How did COc1ccc(/C=N/NC(=O)c2cccnc2)cc1COc1ccc([N+](=O)[O-])cc1 do in these assays?
aSyn UTR act: -74.9*

How did Cn1cc(SCC(=O)Nc2ccc3c(c2)OCCO3)c2ccccc21 do in these assays?
aSyn UTR act: -77.8*

What do the screens show for `O=C(CSc1nc2ccccc2[nH]1)Nc1nc(-c2ccc(Br)cc2)cs1`?
aSyn UTR act: -76.4*

How did COc1ccc(NC2=C(Cl)C(=O)N(CCc3ccccc3)C2=O)cc1 do in these assays?
aSyn UTR act: -68.0*

Results for CCCC1CCc2c(sc(NC(=O)c3cccs3)c2C(N)=O)C1 (stereo not drawn) ?
aSyn UTR act: -99.0*

What do the screens show for `CC(C)c1ccc(OCc2ccc(C(=O)NN3CCN(C)CC3)o2)cc1`?
aSyn UTR act: -134.4*

Results for COc1cccc2cc(C(=O)Nc3cccc(C)n3)c(=O)oc12 ?
aSyn UTR act: -166.6*

Results for C=CCn1c2ccccc2c(=O)c2cc(C#CC3(O)CCCCC3)ccc21 ?
aSyn UTR act: -169.6*

What do the screens show for `CC(=O)Nc1nc2cc3c(cc2s1)OCO3`?
aSyn UTR act: -99.8*

What do the screens show for `O=C(Nc1nc2c(s1)CN(Cc1ccccc1)CC2)C1CCCC1`?
aSyn UTR act: -81.8*

Results for Cn1c(SCc2cccc(F)c2)nnc1-c1ccccn1 ?
aSyn UTR act: -141.6*

What do the screens show for `Cc1ccc(C#N)c(SCc2nnc(-c3ccc(Cl)cc3)o2)n1`?
aSyn UTR act: 89.7

Results for Cc1ccccc1NC(=S)c1nc2ccccc2[nH]1 ?
aSyn UTR act: -144.9*

What do the screens show for `CCCCC(=O)Nc1cc2nn(-c3ccc(OC)cc3)nc2cc1C`?
aSyn UTR act: -67.2*

Results for Cc1nc2cc(NC(=O)C3COc4ccccc4O3)ccc2s1 (stereo not drawn) ?
aSyn UTR act: -140.8*

How did COc1ccc(-c2cc3ncc(-c4ccccc4)c(N)n3n2)cc1 do in these assays?
aSyn UTR act: -95.9*

What do the screens show for `CC(=O)Nc1cccc(NC(=O)Nc2ccc(C)c(Cl)c2)c1`?
aSyn UTR act: -118.1*

What do the screens show for `Cc1nc(SCc2cccc(C(=O)O)c2)nc2c1CCCC2`?
aSyn UTR act: 59.0

How did COc1cc(/C=C2\SC(=S)N(CCC(=O)N3CCCCC3)C2=O)cc(OC)c1OC do in these assays?
aSyn UTR act: -95.2*

How did Brc1ccc(-c2nc(-c3ccccc3)no2)o1 do in these assays?
aSyn UTR act: -141.5*

How did CC(=O)n1nc(-c2ccc(C)cc2)nc1NCc1ccco1 do in these assays?
aSyn UTR act: -160.7*

How did COc1ccc(-c2nc3n(c2C)CCC3)cc1 do in these assays?
aSyn UTR act: -62.8*

Results for O=C(NCc1cccnc1)c1c[nH]c2cc3c(cc2c1=O)OCCO3 ?
aSyn UTR act: -123.3*

How did Cc1c(Br)c(O)c(Br)c(O)c1/C=N/n1c(-c2ccccc2)n[nH]c1=S do in these assays?
aSyn UTR act: 61.9

How did O=C(Nc1ccc(NC(=O)c2ccco2)nc1)c1cccc(F)c1 do in these assays?
aSyn UTR act: -134.2*

What do the screens show for `Cc1cc(N2CCCCC2)n2ncc(-c3ccc(Cl)cc3)c2n1`?
aSyn UTR act: -181.3*

Results for COc1ccccc1C(=O)Nc1ccc2c(c1)nc(CCNC(=O)c1ccco1)n2C ?
aSyn UTR act: -294.7*

What do the screens show for `COc1ccc(-c2csc(NC(=O)CSc3n[nH]c(C)n3)n2)cc1`?
aSyn UTR act: -103.6*

How did Cc1ccc(C)c(/C=N/Nc2nc3ccccc3c(=O)n2O)c1 do in these assays?
aSyn UTR act: -85.4*

How did Nc1nc(Cl)nc2c1ncn2[C@H]1C[C@H](O)[C@@H](CO)O1 do in these assays?
aSyn UTR act: 83.6

How did O=C(Nc1nc(-c2ccc(Cl)cc2)cs1)C1=COCCO1 do in these assays?
aSyn UTR act: -109.0*

What do the screens show for `Cc1cccn2c(CN(C)CCC3CCCCO3)c(C(=O)N3CCCCC3)nc12` (stereo not drawn)?
aSyn UTR act: -68.8*

Results for O=C(CN1CC(=O)Nc2ccccc21)Nc1ccc(F)c(F)c1 ?
aSyn UTR act: -94.3*

How did CC(NC(=O)Nc1ccc2c(c1)OCO2)C1CCCO1 (stereo not drawn) do in these assays?
aSyn UTR act: -112.4*

What do the screens show for `Cc1cc(C(=O)Nc2ccccn2)no1`?
aSyn UTR act: -104.2*

How did CCC(C)C(=O)N1CCc2cc(-c3csc(N)n3)ccc21 (stereo not drawn) do in these assays?
aSyn UTR act: -172.4*

How did COc1cccc(-c2cc(C(=O)NCCCn3ccnc3)c3ccccc3n2)c1 do in these assays?
aSyn UTR act: -69.9*

What do the screens show for `COc1ccc(/C(N)=N/OC(=O)C2CCCCC2)cc1OC`?
aSyn UTR act: -86.3*

What do the screens show for `O=C(CN1C(=O)S/C(=C\C=C\c2ccccc2)C1=O)NC1CCS(=O)(=O)C1` (stereo not drawn)?
aSyn UTR act: -169.0*

What do the screens show for `O=[N+]([O-])c1ccc(O)c(C=Nc2ccc3nc(-c4ccccc4)[nH]c3c2)c1`?
aSyn UTR act: -166.2*

Results for CN(C)S(=O)(=O)c1ccc(N2C(=O)CC2(/C=C/c2ccccc2)C(=O)NC2CCCC2)cc1 (stereo not drawn) ?
aSyn UTR act: 34.9
